Screens: PubChem BioAssay, Broad Institute
aSyn UTR act – Activators via SNCA 5'UTR binding, MLPCN; AID 1814, 2009; alpha-synuclein 5'UTR reporter, activators screen; hit rate 7.1% among 300,000; activity score, % (tested at 7.5 µM), hits read low; in the data active = activity score below about -60%
The depositor's hits bear a star. These entries were drawn from the full list.

SMILES | aSyn UTR act
CN(C)c1ccc(C(=O)N/N=C/C23CC[C@@H](O)CC2(O)CC[C@@H]2[C@@H]3CCC3(C)C(C4=CC(=O)OC4)CCC23O)cc1 (stereo not given in full) | 95
O=Cc1cn(Cc2ccc(F)cc2)c2ccccc12 | 71
N#CSCC(=O)N1c2ccccc2CCc2ccccc21 | -84*
COc1cc2c(c(OC)c1OC)-c1ccc(O)cc1[C@@H](NC(C)=O)CC2 | 61
Cc1ccc(/C=C2\C(=O)NC(=S)N(c3ccc(F)cc3)C2=O)s1 | -116*
O=C1Nc2ccccc2/C1=C/c1nc2ccccc2c(=O)n1-c1ccc(O)cc1 | -77*
C/C(=N\N1CCCCC1)c1c(O)[nH]c(=O)[nH]c1=O | 58
CC(=O)O[C@@H]1/C=C/[C@](C)(O)C[C@@H](C)C/C=C/[C@H]2[C@@H]3O[C@]3(C)[C@@H](C)[C@H]3[C@H](Cc4ccccc4)NC(=O)[C@@]312 | 114
O=Cc1cn(Cc2ccc([N+](=O)[O-])cc2)c2ccccc12 | 72
CC(=O)c1ccc(OC(=O)N(C)c2ccccc2)cc1 | -66*
O=c1c2ccccc2nc(Cc2ccccc2)n1-c1ccccc1 | -84*
COc1ccc(-c2cc(=NCCC(=O)O)c3cc(C)ccc3o2)cc1 | -121*
Cc1nc2ccccc2c(=O)n1-c1ccc([N+](=O)[O-])cc1 | -121*
COc1ccc(-[n+]2c(-c3ccccc3)cc(-c3ccccc3)cc2-c2ccccc2)cc1 | 81
COc1cc(/C=C/C(=O)c2c(O)n(CCc3ccccc3)c(=O)[nH]c2=O)ccc1O | -69*
CCN(CC)C(=O)c1ccc(NC(=O)c2cccc(F)c2)cc1 | -80*
Cn1ccc(NC(=O)CCl)n1 | -70*
CCC(C)C(=O)N[C@@H](c1ccccc1)[C@@H](O)C(=O)O[C@H]1C[C@@]2(O)[C@@H](OC(=O)c3ccccc3)C3[C@](C)(C(=O)[C@H](OC(C)=O)C(=C1C)C2(C)C)[C@@H](O)C[C@H]1OC[C@@]31OC(C)=O (stereo not given in full) | 103
O=C(CSc1ccccc1)N1CCC2(CC1)OCCO2 | -92*
C/C=C(\C)C(=O)N[C@@H](c1ccccc1)[C@@H](O)C(=O)O[C@H]1C[C@@]2(O)[C@@H](OC(=O)c3ccccc3)C3[C@](C)(C(=O)[C@H](OC(C)=O)C(=C1C)C2(C)C)[C@@H](O)C[C@H]1OC[C@@]31OC(C)=O (stereo not given in full) | 104
CCCCCCn1c(=O)c(C(=O)Nc2c(C)n(C)n(-c3ccccc3)c2=O)c(O)c2ccccc21 | -76*
Cc1cc(N2CCOCC2)nc2ccc(NC(=O)CCC(=O)N3CCC4(CC3)OCCO4)cc12 | -88*
CCN1CCN(c2nc3ccccc3s2)CC1 | -131*
Cc1cc(C(=O)N=Nc2c(O)n(C)c3ccccc23)c(C)o1 | -180*
CCOC(=O)c1ccc(NC(=O)C2C3C=CC(O3)C2C(=O)O)cc1 (stereo not given) | -77*
SMILES | aSyn UTR act
Cc1nc2ccccc2c(=O)n1-c1ccc(Cl)c(Cl)c1 | -138*
Cn1c(O)c(Cc2ccc(OCc3ccccc3)cc2)c(=O)n(C)c1=O | -140*
Cc1c2ccncc2c(C)c2c1[nH]c1ccccc12 | 114
C[C@H]1O[C@@H](OC2CC[C@]3(C=O)[C@H]4CC[C@]5(C)[C@@H](C6=CC(=O)OC6)CC[C@]5(O)[C@@H]4CC[C@]3(O)C2)CC2OC(C)(C)OC21 (stereo not given in full) | 96
COc1ccc(-c2cc(=NCC(=O)O)c3ccccc3o2)cc1 | -128*
CN1CCc2nc(SCC(=O)OC(C)(C)C)c(C#N)cc2C1 | -281*
O=c1[nH]c(=S)[nH]c(O)c1N=Nc1ccc(OC(F)F)cc1 | -92*
CC(=O)c1ccc(-c2ccccc2)cc1 | -81*
C[C@]12C=CC(=O)C=C1C=C[C@@H]1C2CC[C@]2(C)C(=O)CCC12 (stereo not given in full) | -120*
CC[C@@]1(O)C(=O)OCc2c1cc1n(c2=O)Cc2cc3ccccc3nc2-1 | 116
CCC(=NCCC1=CCCCC1)c1c(O)[nH]c(=O)[nH]c1=O | 48
CC(C)[C@H]1C(=O)O[C@H](C(C)C)C(=O)N(C)[C@@H](C(C)C)C(=O)O[C@H](C(C)C)C(=O)N(C)[C@@H](C(C)C)C(=O)O[C@H](C(C)C)C(=O)N1C | 86
Cc1ccc(-c2cc(-c3ccc(C)cc3)[n+](-c3ccc(C(=O)[O-])cc3)c(-c3ccc(C)cc3)c2)cc1 | 83
NC(=S)c1cn(C2OC(CO)C(O)C2O)c2ncnc(N)c12 (stereo not given) | 105
CN(C)C(=O)Oc1ccc2c(=O)c(Oc3ccccc3Br)coc2c1 | -77*
Cc1ccc(N2C(=O)NC(=O)C3(Cc4ccccc4N4CCN(c5ccccc5)CC43)C2=O)cc1 (stereo not given) | -71*
N=C1c2ccccc2CN1NC(=O)c1ccc(F)cc1 | -62*
CCc1ccc(N2C(=O)NC(=O)/C(=C/c3cccn3CCOc3ccc(C(C)CC)cc3)C2=O)cc1 (stereo not given) | -82*
CC(C)c1ccc(N2C(=O)NC(=O)/C(=C\C=C\c3ccco3)C2=O)cc1 | -70*
c1ccc(CN2CCc3nc4ccccc4cc3C2)cc1 | -171*
CN1CCC(N(C)c2nc(-c3ccc([N+](=O)[O-])cc3)nc3ccccc23)CC1 | 75
Cc1nn(CC(C)C)c(Cl)c1C(=O)NC1CCC(C)CC1 (stereo not given) | -123*
Cc1ccccc1NC(=O)CCl | -71*
CCOc1cccc(CNCCc2c(C)[nH]c3ccc(OC(F)(F)F)cc23)c1O | 113
C/C=C(\C)C(=O)N[C@@H](c1ccccc1)[C@@H](O)C(=O)O[C@H]1C[C@@]2(O)[C@@H](OC(=O)c3ccccc3)C3[C@](C)(C(=O)[C@H](OC(C)=O)C(=C1C)C2(C)C)[C@H](O)C[C@H]1OC[C@@]31OC(C)=O (stereo not given in full) | 110
SMILES | aSyn UTR act
COc1ccc(-c2cc(=Nc3ccccc3)c3cc(C)ccc3o2)cc1 | -100*
C[C@]12CCC3C(CCC4=CC(O)CC[C@@]43/C=N/O)C1(O)CCC2C1=CC(=O)OC1 (stereo not given in full) | 113
COc1ccc(-c2cc(C(=O)N3CCC4(CC3)OCCO4)c3ccccc3n2)cc1 | -88*
CC/C=C/CC(=O)N[C@@H](c1ccccc1)[C@@H](O)C(=O)O[C@H]1C[C@@]2(O)[C@@H](OC(=O)c3ccccc3)C3[C@](C)(C(=O)[C@H](OC(C)=O)C(=C1C)C2(C)C)[C@@H](O)C[C@H]1OC[C@@]31OC(C)=O (stereo not given in full) | 77
CN1C(=O)C(Cc2ccc(OCc3ccccc3)cc2)C(=O)N(C)C1=O | -105*
CC(C)n1c(O)c(C2c3cc(Cl)ccc3Oc3[nH]c(=O)n(C(C)C)c(=O)c32)c(=O)[nH]c1=O (stereo not given) | -88*
Nc1c2c(nc3sc4c(c13)CCCCC4)CCCC2 | -139*
CCN1/C(=C\C=C\C2=[N+](CC)c3ccccc3C2(C)C)C(C)(C)c2ccccc21 | 104
CC[C@@]1(O)C(=O)OCc2c1cc1n(c2=O)Cc2cc3c(NC(=O)CN)cccc3nc2-1 | 71
CN(C)C(=O)Oc1ccc(-c2cn3cc(C(F)(F)F)ccc3n2)cc1 | -86*
Clc1ccc2sc(C3CCNCC3)nc2c1 | -159*
O=C(/C=C/c1ccccc1)c1c(O)n(CCc2ccccc2)c(=O)[nH]c1=O | -83*
COc1ccc(-c2cc(=Nc3cccc(C(=O)O)c3)c3cc(C)ccc3o2)cc1 | -81*
Nc1ncnc2c1ccn2[C@@H]1O[C@H](CO)[C@@H](O)[C@H]1O | 107
Cc1cc(N=Nc2ccccc2C)ccc1N | -103*
O=[N+]([O-])c1ccccc1-c1cc(-c2ccccc2)cc(-c2ccccc2)[n+]1Cc1ccccc1Cl | 64
N#Cc1cc2c(nc1SCC(=O)Nc1cc(Cl)ccc1Cl)C1CCN2CC1 | -140*
